G9a block – inhibitors of human histone lysine methyltransferase G9a; G9a H3K9 monomethylation, AlphaScreen, 2 h; hit rate 8.8% among 350,000; Q96KQ7; Potency, µM (series often up to 102 µM), without a hit: at the top dose activity, negative = inhibition, most hits filed as inhibitors; AID 504332; note: % is set by controls: 0 for no effect and ±100 for the full control effect; nearly all actives have a fitted effect of over 75% in size
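AlphaScreen detection with an anti-monomethyl H3K9 antibody quantified product after a 2 h room-temperature reaction containing 500 nM biotinylated H3K9 peptide, 20 µM SAM and 20 nM enzyme, which had been preincubated 15 min with compound.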
HP1b chromo inh – inhibitors of HP1-beta chromodomain binding to methylated histone tails | AlphaScreen HP1-beta / biotin-H3K9me3 peptide binding | Potency, µM (series often up to 114 µM), inactives show at the highest dose activity change, negative = inhibition, usual class: inhibitors | hit rate 0.56% among 390,000 | AID 540317; note: nearly all actives have a fitted effect of over 70% in size
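Compound inhibition of the preformed complex between 50 nM HP1-beta and 50 nM biotinylated H3K9me3 peptide was read by AlphaScreen. Buffer was PBS pH 7.4 with 0.01% Tween-20. Incubations ran 30 min at room temperature, with 10 ug/mL donor/acceptor beads.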
JMJD2A Tudor – JMJD2A Tudor domain (human) inhibition. Potency, µM (doses to about 114 µM), without a hit: at the top dose activity change, negative = inhibition, actives largely listed as inhibitors. O75164. AID 504339. AlphaScreen JMJD2A-Tudor / H3K4me3 peptide binding. hit rate 4.4% among 390,000; note: % is set by controls: 0 for no effect and ±100 for the full control effect; nearly all actives have a fitted effect of over 50% in size
Target sequence (O75164 whole entry, looked up, the tested form may be a part): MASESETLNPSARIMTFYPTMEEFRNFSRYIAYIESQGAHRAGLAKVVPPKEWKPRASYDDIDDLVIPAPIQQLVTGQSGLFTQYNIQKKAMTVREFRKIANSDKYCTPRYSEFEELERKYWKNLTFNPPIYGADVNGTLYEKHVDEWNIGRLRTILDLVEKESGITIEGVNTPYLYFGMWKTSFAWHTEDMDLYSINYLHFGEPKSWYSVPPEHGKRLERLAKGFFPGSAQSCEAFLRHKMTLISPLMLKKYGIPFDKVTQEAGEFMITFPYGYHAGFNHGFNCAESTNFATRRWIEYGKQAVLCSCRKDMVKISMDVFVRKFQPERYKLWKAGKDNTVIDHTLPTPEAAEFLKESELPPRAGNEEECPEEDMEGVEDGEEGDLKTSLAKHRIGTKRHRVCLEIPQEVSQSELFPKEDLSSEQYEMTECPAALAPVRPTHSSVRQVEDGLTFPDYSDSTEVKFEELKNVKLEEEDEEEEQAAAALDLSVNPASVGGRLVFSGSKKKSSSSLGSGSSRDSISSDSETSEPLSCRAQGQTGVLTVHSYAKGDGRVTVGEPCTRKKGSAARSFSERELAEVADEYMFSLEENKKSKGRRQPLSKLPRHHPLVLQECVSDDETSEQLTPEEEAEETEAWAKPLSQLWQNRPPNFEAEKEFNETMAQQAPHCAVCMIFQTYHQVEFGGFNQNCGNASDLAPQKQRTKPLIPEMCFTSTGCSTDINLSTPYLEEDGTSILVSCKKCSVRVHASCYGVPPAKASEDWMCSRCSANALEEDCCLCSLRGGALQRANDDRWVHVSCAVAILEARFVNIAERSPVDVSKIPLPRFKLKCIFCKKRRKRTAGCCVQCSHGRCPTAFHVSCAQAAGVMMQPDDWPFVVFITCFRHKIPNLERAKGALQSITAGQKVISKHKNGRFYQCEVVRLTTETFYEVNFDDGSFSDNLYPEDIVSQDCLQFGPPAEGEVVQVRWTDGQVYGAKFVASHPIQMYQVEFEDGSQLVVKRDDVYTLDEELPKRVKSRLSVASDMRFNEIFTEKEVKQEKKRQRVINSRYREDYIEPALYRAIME
BAZ2B inh – blocks human BAZ2B. AlphaScreen BAZ2B-H3K14Ac peptide displacement. hit rate 4.4% among 360,000. AID 504333. Potency, µM (series often up to 114 µM), inactives show at the highest dose activity change, negative = inhibition, usual class: inhibitors. Q9UIF8; note: % is set by controls: 0 for no effect and ±100 for the full control effect; nearly all actives have a fitted effect of over 60% in size
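AlphaScreen luminescence quantifies BAZ2B engagement of H3K14Ac peptide; the protein and biotinylated peptide are both at 50 nM final, buffer PBS pH 7.4 with 0.01% Tween-20, all steps at room temperature.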
GLS inhibitor – blocks human kidney-isoform glutaminase activity | O94925 | GLS enzymatic activity, qHTS titration | Potency, µM (top dose mostly 45.5 µM), inactives show at the highest dose activity change, negative = inhibition, hits mostly inhibitors | hit rate 0.21% among 410,000 | AID 624170; note: % is set by controls: 0 for no effect and ±100 for the full control effect
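Compounds were pin-transferred onto hKGA, after which L-glutamine (1 mM solution) and a detection mix of glutamate oxidase, HRP and Amplex Red were added. Initial and 30 min RT fluorescence reads were collected.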
* hit, by the source's call; ? = inconclusive; . = no result given; [ ] = remark or other dose. Most compounds without a hit are left out; they make up all but 10% or so of the library. Calls come from the whole dose curve; as a rule, active = well fitted curve in the direction sought with a large enough effect; inconclusive = small, poorly fitted or top-dose-only effect, or another doubt; inactive = no such curve, though single readings can be large; an effect the other way counts as inactive or inconclusive. Potency is the fitted concentration of half-maximal effect.

SMILES	G9a block	HP1b chromo inh	JMJD2A Tudor	BAZ2B inh	GLS inhibitor
CC1=NN(c2ccccc2)C(=O)/C1=C/c1c(O)n(-c2ccc(F)cc2)[nH]c1=O	11µM*	?	28µM*	40µM*	?
Cc1ccc(NC(=O)CSc2ccc(C(N)=O)cc2[N+](=O)[O-])cc1	-8%[59 µM]	20%	-13%	2%	3%
Cc1ccc(NC(=O)Cn2c(=O)c(CNc3ccccc3)cc3cc4c(cc32)OCCO4)cc1	-11%[59 µM]	22%	-16%	1%	-20%
C[C@H](NC(=O)[C@@H]1Cc2ccccc2CN1C(=O)OC(C)(C)C)C(=O)NC1CCCCC1	10%	28%	7%	-12%	-5%
CCCCCCN1CCN(C2CN(Cc3ccc(F)cc3)S(=O)(=O)C2)CC1 (stereo not drawn)	.	.	.	.	13%
N#CC(C#N)=CC1=C2OC(c3ccccc3)=CC(c3ccccc3)=C2CCC1	?	2.8µM*	2.2µM*	?	4%
COCCOC(=O)C1=C(C)N(c2ccccc2)C(=S)NC1c1ccccc1C(F)(F)F (stereo not drawn)	-23%	38%	?	-32%	3%
COc1ccc(N=Cc2[nH]c3ccccc3c2O)cc1	6.3µM*	-8%	-35%	-23%	10%
CC1=CC(=O)C=C(C)C1=NOS(=O)(=O)c1ccccc1	?	-16%	-2%[57.1 µM]	?	-5%
Cc1ccn(CC(=O)N2CCCC(N3CCN(c4cccc(C(F)(F)F)c4)CC3)C2)n1 (stereo not drawn)	.	.	.	.	-14%
Cc1cc(C)c(Cn2c3ccccc3c3cnn(CC(=O)NCC(C)c4ccccc4)c(=O)c32)c(C)c1 (stereo not drawn)	-2%[59 µM]	27%	-7%	1%	6%
CC1(C)Cc2cccc(OCC(=O)NCCOc3ccccc3)c2O1	-2%[59 µM]	-15%	20µM*	-15%	?
COc1ccc2c(CC(=O)OCC(=O)Nc3ccc(C)cc3)coc2c1	-8%[12.7 µM]	4%	-29%	50µM*	-10%
COC(=O)c1ccc(C(=O)OC)c(NC(=O)N2CC3CCCN3c3ccccc32)c1 (stereo not drawn)	14µM*	-17%	?	25µM*	12%
O=C1CCc2nc3ccccc3c(=O)n2N1	-50%[12.7 µM]	27%	?	56µM*	4%
CCCN(C(=O)Nc1cn(CC(C)C)c(=O)c2ccccc12)c1ccc(F)cc1	-29%[59 µM]	13%	-11%	7%[57.1 µM]	-6%
CCCC(CCC)C(N)=O	.	.	.	.	-5%
CCCCn1c(N)c(N(CCC(C)C)C(=O)C(C)N2C(=O)c3ccccc3C2=O)c(=O)[nH]c1=O (stereo not drawn)	13µM*	14%	-5%	9%	5%
C[C@@H](c1ccccc1)N1C[C@@H](COCc2ccccc2)Oc2cc(N3CC[C@@H](N(C)C)C3)ccc2S1(=O)=O	.	.	.	.	12%
O=C(Nc1c(-c2ccc3c(c2)OCO3)[nH][nH]c1=O)c1cccc(C(F)(F)F)c1	.	.	.	.	28%
O=C(C1=C(O)C(=O)N(Cc2ccco2)C1c1cccnc1)c1cc2ccccc2o1 (stereo not drawn)	?	10%	?	-7%	-12%
C=CCn1c(Cc2ccccc2)n[nH]c1=S	.	23%	3.5µM*	-5%	-1%
COc1ccc(NC(=S)Nc2nc(CC(=O)Nc3ccccc3OC)cs2)cc1	-18%[59 µM]	-17%	?	-33%	0%
CCCCc1c(C)[nH]c(=S)[nH]c1=O	-8%	42%	-9%	-8%	-18%
O=C(CSc1nc2ncccc2[nH]1)NC1CCCC1	22µM*	-4%	0%	4%	-2%
SMILES	G9a block	HP1b chromo inh	JMJD2A Tudor	BAZ2B inh	GLS inhibitor
COc1cccc(-c2nn3c(-c4ccccn4)nnc3s2)c1	-15%	63%	79µM*	59%	-8%
O=C(NNC(=S)Nc1cccc2ccccc12)c1cccc(Br)c1	?	?	-36%	-35%	21%
Cc1nc(C/C(=N\Nc2ccccc2)c2ccc(O)cc2O)cs1	4.5µM*	?	50µM*	50µM*	1%
Cc1ccc(N2NC(C)(c3cccs3)NC2=S)cc1 (stereo not drawn)	8.9µM*	-23%	?	?	15%
Cc1cc(C)c2c(=O)n(CC(=O)NC3CCCC3)sc2n1	0.5µM*	8.9µM*	2.2µM*	79µM*	20%
COc1cc(C#N)ccc1OCC(=O)Nc1cccc(S(=O)(=O)N(C)c2ccccc2)c1	.	.	.	.	-3%
CCN1CCN(C(=S)NC(=O)/C=C/c2cccs2)CC1	50µM*	28%	-10%	-3%	13%
O=C(COc1ccc(S(=O)(=O)NCc2ccccc2)cc1Cl)NCc1ccncc1	?	33%	-8%	-23%	-17%
c1ccc2[nH]c(SN3CCOCC3)nc2c1	?	.	.	20µM*	.
COc1ccc(/C=N/Nc2nnc(C)n2N)cc1OC(C)=O	45µM*	23%	-11%	-25%	-26%
CC(C)Oc1ccc(C(=O)Nc2ccc3c(c2)n(C)c(=O)n3C)cc1	-2%	49%	-9%	?	-5%
CSc1ccc(CNC(=O)Cn2c(-c3cccs3)cc3cc(F)ccc32)cc1	8%[59 µM]	42%	-2%	4%	0%
O=S(=O)(Cc1ccccc1)N1CCN(Cc2ccccc2)CC1	-7%[12.7 µM]	18%	-12%	-2%	-4%
Cc1ccc(C(=O)OC(C)C(=O)N(C)C2CCCCC2)cc1S(=O)(=O)N1CCCCC1 (stereo not drawn)	-2%[59 µM]	44%	-6%	9%	-2%
COc1cc(CNn2c(C)n[nH]c2=S)cc(Br)c1OCC(=O)NC(C)(C)C	4µM*	26%	?	-8%	-6%
COc1ccc(CCNCc2ccccc2N2CCCC2)cc1	?	-5%	20µM*	56µM*	36%
CC1=C(C(=O)N2CCCCCC2)CC(CC(=O)NC2CCCC2)C(=O)N1Cc1ccccc1 (stereo not drawn)	.	.	.	.	-1%
CCN1CCCC1CN(Cc1cc2ccc(C)cc2[nH]c1=O)C(=S)Nc1ccc(OC)cc1OC (stereo not drawn)	-14%	10%	-26%	-29%	-22%
Cc1nc2cc(NC(=O)N3CCN(c4ccccn4)CC3)ccc2o1	-2%[59 µM]	15%	4%	-8%	12%
Cc1ccccc1OCC(=O)OCC(=O)NCC1CCCO1 (stereo not drawn)	15%	33%	-17%	-10%	4%
Cc1cccc(NC(=O)CCC(=O)Nc2nnc(C(F)(F)F)s2)c1	-3%	19%	-15%	-2%	9%
COc1ccc(CNC(=O)COC(=O)c2cc(-c3ccco3)nc3ccccc23)cc1	10µM*	.	.	50µM*	.
O=C1CCCC2=C1C1(CCCC1)N=C(Nc1nc3cc(Cl)ccc3o1)N2	.	.	-21%	.	.
Nc1sccc1C(=O)c1ccccc1	45µM*	-15%	-36%	-9%	15%
CC(c1ccccc1)n1c(-c2ccncc2)n[nH]c1=S (stereo not drawn)	2.5µM*	15%	18µM*	5%	6%
CSc1ccccc1NC(=S)N/N=C/c1cccn1Cc1ccc(F)cc1	32µM*	-15%	35µM*	28µM*	?
CCCCn1nnnc1C1(C)CCC(=O)N1Cc1ccc(C)cc1 (stereo not drawn)	.	.	.	.	0%
CCOc1cccc(C2C=C(c3ccc4c(c3)OCO4)NC(c3ccc(Br)cc3)N2)c1O (stereo not drawn)	.	16%[57 µM]	-22%[57.1 µM]	.	.
O=C1C(Nc2cccc(O)c2)=C(N2CCCCC2)C(=O)c2ccccc21	.	22µM*	14µM*	22µM*	23%

Assay outcomes as filed in PubChem.
